Measured values published in PubChem BioAssay (NCATS).
Results filed as inconclusive are left out. The source made the active and inactive calls. Unless noted, calls come from the whole dose curve; as a rule, active = well fitted curve in the direction sought with a large enough effect; inconclusive = small, poorly fitted or top-dose-only effect, or another doubt; inactive = no such curve, though single readings can be large; an effect the other way counts as inactive or inconclusive.

Assays:
[1] = biological target: Estrogen receptor (Homo sapiens) (UniProt P03372); experiment: qHTS assay for small molecule antagonists of estrogen receptor alpha signaling (AID 588513; active = well fitted curve in the direction sought with a large enough effect in the signal ratio, with a control signal flat, not every such curve was filed as active; the % refers to the signal ratio; note: % is set by controls: 0 for no effect and ±100 for the full control effect)
Summary of the method: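 Beta-lactamase reporter, antagonist mode, HEK 293 GripTite cells; 0.5nM E2 stimulus, 18 h, 37 C; CCF4 dye 2 h RT; fluorescence. IC50 and efficacy from Hill fits, normalized to E2 and DMSO.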

[2] = biological target: Estrogen receptor (Homo sapiens) (UniProt P03372); experiment: qHTS assay for small molecule agonists of estrogen receptor alpha signaling (AID 588514; calls by dose curve;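 note: 0% = vehicle only and 100% = reference agonist; nearly all actives have a fitted effect of over 70% in size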)
Summary of the method: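 Efficacy is expressed against 20 nM 17-beta-estradiol (100%) and DMSO basal (0%); EC50 from Hill equation. Assay: beta-lactamase reporter in ER-alpha-UAS-bla HEK 293 cells, 18 h compound incubation, CCF4 detection.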

[3] = biological target: Androgen receptor (Homo sapiens) (UniProt P10275); experiment: qHTS assay for small molecule antagonists of androgen receptor signaling (AID 588516; active = well fitted curve in the direction sought with a large enough effect in the signal ratio, with a control signal flat, not every such curve was filed as active; the % refers to the signal ratio; note: % is set by controls: 0 for no effect and ±100 for the full control effect)
Summary of the method: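 HEK293 AR-UAS-bla cells, 10% dialyzed FBS medium; cpd titration + R1881 10 nM final, 16 h 37 C; CCF4 2 h RT; FRET ratio; IC50/efficacy via Hill fit.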

[4] = biological target: Bile acid receptor (Homo sapiens) (UniProt Q96RI1); experiment: qHTS assay for small molecule antagonists of farnesoid X receptor signaling (AID 588526; calls by dose curve; note: % is set by controls: 0 for no effect and ±100 for the full control effect)
Summary of the method: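 Concentration-response titrations were fitted to the Hill equation for half-maximal inhibition and maximal response, with data normalised to 50 uM chenodeoxycholic acid and DMSO control wells. Cells: FXR-UAS-bla HEK293T, dialyzed FBS.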

[5] = biological target: Bile acid receptor (Homo sapiens) (UniProt Q96RI1); experiment: qHTS assay for small molecule agonists of farnesoid X receptor signaling (AID 588527; calls by dose curve;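 note: series mostly up to about 77 µM; 0% = vehicle basal and 100% = reference agonist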); conditions: HEK293T FXR-UAS-bla, beta-lactamase ratio, 16 h; activation: stronger effect = higher value
Summary of the method: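 Read-out: beta-lactamase reporter fluorescence with CCF4 substrate in GeneBLAzer FXR-UAS-bla HEK293T cells, after 16 h compound exposure at 37 C. Response scaled between DMSO basal (0%) and chenodeoxycholic acid at 100 uM (100%).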

[6] = biological target: Glucocorticoid receptor (Homo sapiens) (UniProt P04150); experiment: qHTS assay for small molecule antagonists of glucocorticoid receptor signaling (AID 588533; active = well fitted inhibition curve with a large enough effect in the signal ratio, with a control signal flat, not every such curve was filed as active; the % refers to the signal ratio;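 note: cells stimulated with 2 nM dexamethasone as agonist; % is set by controls: 0 for no effect and ±100 for the full control effect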)
Summary of the method: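 Antagonist-mode qHTS: compound titrations added to GRE-bla HeLa cells, then dexamethasone 2 nM final; 18 h, 37 C. CCF4 FRET fluorescence normalized to dexamethasone and DMSO; IC50 from Hill fit.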

[7] = biological target: Peroxisome proliferator-activated receptor delta (Homo sapiens) (UniProt Q03181); experiment: qHTS assay for small molecule agonists of peroxisome proliferator-activated receptor delta signaling (AID 588534; calls by dose curve;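 note: 0% = DMSO basal wells and 100% = positive control agonist at 10 µM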)
Summary of the method: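 Agonist-mode qHTS; reporter cells, 5 hrs 37 C pre-incubation; compound titration, 18 hrs 37 C; CCF4 dye, 2 hrs RT; fluorescence read. EC50/efficacy via Hill fit.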

[8] = qHTS assay for small molecule antagonists of peroxisome proliferator-activated receptor delta signaling (AID 588535; active = well fitted inhibition curve with a large enough effect in the signal ratio, with a control signal flat, not every such curve was filed as active; the % refers to the signal ratio;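 for max response: cells co-treated with a PPAR-delta agonist as stimulator during compound exposure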); conditions: HEK293T PPARd-UAS-bla, beta-lactamase FRET ratio, 18 h; 460 nm channel
Summary of the method: (§1)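 Inhibition of PPAR-delta response element-driven beta-lactamase expression is measured in HEK293T cells exposed to a compound titration series for 18 hrs at 37 C. Half-maximal inhibition comes from Hill equation fitting.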

[9] = biological target: Peroxisome proliferator-activated receptor delta (Homo sapiens) (UniProt Q03181); experiment: as above
Summary of the method: as §1

[10] = biological target: Peroxisome proliferator-activated receptor gamma (Homo sapiens) (UniProt P37231); experiment: qHTS assay for small molecule agonists of peroxisome proliferator-activated receptor gamma signaling (AID 588536; active = well fitted curve in the direction sought with a large enough effect in the signal ratio, with a control signal flat, not every such curve was filed as active; the % refers to the signal ratio;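 note: 0% = DMSO basal wells and 100% = rosiglitazone at 2 µM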)
Summary of the method: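 Beta-lactamase reporter read-out: CCF4 fluorescence (ex 405, em 460/530 nm) after 2 h at RT. HEK293 GeneBLAzer cells were treated for 16 h at 37 C. Hill fits gave EC50 and efficacy versus 2 uM rosiglitazone (100%) and DMSO (0%).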

[11] = biological target: Peroxisome proliferator-activated receptor gamma (Homo sapiens) (UniProt P37231); experiment: qHTS assay for small molecule antagonists of peroxisome proliferator-activated receptor gamma signaling (AID 588537; active = well fitted inhibition curve with a large enough effect in the signal ratio, with a control signal flat, not every such curve was filed as active; the % refers to the signal ratio;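 note: reporter cells co-stimulated with 50 nM rosiglitazone agonist during compound treatment; % of control where 0% means no effect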)
Summary of the method: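 Compounds are tested as concentration series for inhibition of rosiglitazone-driven (50 nM) reporter expression in GeneBLAzer PPAR-gamma-UAS-bla HEK293 cells. After 16 h at 37 C, CCF4 substrate is added for 2 h at room temperature and blue/green fluorescence is measured.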

[12] = biological target: Vitamin D3 receptor (Homo sapiens) (UniProt P11473); experiment: qHTS assay for small molecule agonists of vitamin D receptor signaling (AID 588543; calls by dose curve;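 note: 0% = DMSO basal and 100% = reference agonist control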)
Summary of the method: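 β-lactamase reporter, VDR-UAS-bla HEK293T, agonist mode. Cells plated 5 h at 37 °C, compound titration 16 h at 37 °C, CCF4 dye 2 h RT, ratio 460/530 nm. Hill fit → EC50, efficacy vs 50 nM 1α,25-(OH)2D3.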

[13] = biological target: Thyroid hormone receptor beta (Homo sapiens) (UniProt P10828); experiment: qHTS assay for small molecule agonists of thyroid hormone receptor beta signaling (AID 588545; calls by dose curve)
Summary of the method: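 In this cell-based screen, titrated compounds act on HEK 293 cells held in medium with 2% charcoal/dextran FBS, NEAA and pyruvate for 18 hrs at 37 C. Responses are expressed relative to T3 (10 nM) as 100% and basal DMSO as 0%.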

[14] = qHTS assay for small molecule antagonists of retinoid X receptor alpha signaling (AID 588546; active = well fitted inhibition curve with a large enough effect in the signal ratio, with a control signal flat, not every such curve was filed as active; the % refers to the signal ratio); conditions: HEK293T RXRa-UAS-bla, beta-lactamase ratio, antagonist mode; measured here: W530 green channel, cytotoxicity proxy
Summary of the method: (§2)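 Beta-lactamase reporter inhibition, read as CCF4 fluorescence ratio (ex 405, em 460/530 nm) after 2 h at RT. HEK293T UAS-bla cells, 2500/well, were stimulated with 9-cis-RA at 500 or 100 nM final alongside test compound for 18 h at 37 C.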

[15] = biological target: Retinoic acid receptor RXR-alpha (Homo sapiens) (UniProt P19793); experiment: as above; conditions: HEK293T RXRa-UAS-bla, beta-lactamase ratio, antagonist mode
Summary of the method: as §2

[16] = biological target: Thyroid hormone receptor beta (Homo sapiens) (UniProt P10828); experiment: qHTS assay for small molecule antagonists of thyroid hormone receptor beta signaling (AID 588547; active = well fitted inhibition curve with a large enough effect in the signal ratio, with a control signal flat, not every such curve was filed as active; the % refers to the signal ratio); conditions: TR-UAS-bla HEK293, beta-lactamase ratio, antagonist mode, 18 h
Summary of the method: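 TR-UAS-bla GripTite HEK293 cells in 2% charcoal/dextran FBS medium were preincubated 4 h at 37 C, given compound (0.59 nM to 92 uM) plus 0.4 nM T3 (final) for 18 h, then CCF4 for 2 h at RT; Hill fit gave IC50.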

[17] = qHTS assay for environmental chemicals that activate the Aryl hydrocarbon Receptor (AhR) signaling pathway (AID 651777); conditions: 1A2-DRE human hepatoma cells, luciferase, 24 h; activation: stronger effect = higher value; note: % of control where 0% means no effect; nearly all actives have a fitted effect of over 15% in size
Summary of the method: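 Stable CYP1A2 promoter/DRE-luciferase human hepatoma line treated 24 hr; One-Glo luminescence, 30 min RT.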

[18] = biological target: Peroxisome proliferator-activated receptor alpha (Homo sapiens) (UniProt Q07869); experiment: qHTS assay for small molecule agonists of the peroxisome proliferator-activated receptor alpha (PPARalpha) signaling pathway (AID 651778); conditions: PathHunter PPARalpha complementation, chemiluminescence, 6 h; max response: stronger effect = higher value; note: % of control where 0% means no effect
Summary of the method: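 Cells plated at 2,000/well and held overnight at 37 C, 5% CO2, then compound added by pin tool for 6 hr; after PathHunter detection reagent and 60 min at room temperature, chemiluminescence from enzyme complementation was read.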

[19] = qHTS assay for small molecule agonists of the antioxidant response element (ARE) signaling pathway measured by Nrf2-dependant transcriptional activity (AID 720636; active = well fitted curve in the direction sought with a large enough effect in the repeat runs; an effect the other way counts as inactive or inconclusive;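 note: HepG2 cells with an ARE-driven luciferase reporter; % of control where 0% means no effect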)
Summary of the method: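 Reporter gene assay, HepG2 ARE-luc: 16 hr compound, 37 C, 5% CO2; read-out luciferase luminescence.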

[20] = qHTS assay for small molecule agonists of the antioxidant response element (ARE) signaling pathway measured by Nrf2-dependant transcriptional activity - cell viability counter screen (AID 720653; active = well fitted curve in the direction sought with a large enough effect in the repeat runs; an effect the other way counts as inactive or inconclusive; note: % is set by controls: 0 for no effect and ±100 for the full control effect); conditions: ARE-bla HepG2 viability, CellTiter-Glo ATP luminescence, 16 h; max response: stronger effect = lower value
Summary of the method: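 ARE-bla HepG2 cells (2,000/well) rested 5 hrs at 37C/5% CO2, then exposed to compounds in DMSO for 16 hrs. Viability was read in the same wells as intracellular ATP by luminescence, 30 min at room temperature after reagent addition.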

[21] = qHTS assay for cell viability of HEK293 cells (AID 743288); conditions: ATP luminescence (CellTiter-Glo), 18 h; max response: stronger effect = lower value; note: % is set by controls: 0 for no effect and ±100 for the full control effect; nearly all actives have a fitted effect of over 50% in size
Summary of the method: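 ATP luminescence (CellTiter-Glo) reports metabolically competent cell number after parental HEK293 cells, 2,000/well, were treated with DMSO-dissolved compounds for 18 h at 37 C; reagent incubation 30 min, room temperature.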

[22] = qHTS assay for cell viability of the p53RE-bla HCT-116 cell line (AID 743292); note: % is set by controls: 0 for no effect and ±100 for the full control effect; nearly all actives have a fitted effect of over 55% in size
Summary of the method: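 Readout: CellTiter-Glo luminescence after 30 min RT. Treatment: compounds in DMSO, 16 h, 37 C. Cells: CellSensor p53RE-bla HCT-116, 4,000/well, preincubated 5 h.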

[23] = biological target: Nuclear receptor subfamily 1 group I member 2 (Rattus norvegicus) (UniProt Q9R1A7); experiment: qHTS assay for small molecule activators of the rat pregnane X receptor (rPXR) signaling pathway (AID 651751; call rule not given here; note: 0% is about no effect); conditions: rPXR reporter cells, luciferase (One-Glo), 24 h
[24] = qHTS assay for small molecule activators of the human pregnane X receptor (PXR) signaling pathway (AID 720659; call rule not given here; note: 0% is about no effect)
[25] = biological target: Cytochrome P450 3A4 (Homo sapiens) (UniProt P08684); experiment: qHTS Assay for Inhibitors and Substrates of Cytochrome P450 3A4 (AID 884)
Summary of the method: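 Luminescent readout of luciferin produced by CYP3A4 (20 nM) dealkylation of Luciferin-PPXE, 25 uM (its KM). NADPH-driven reaction ran 60 min at RT after 10 min compound preincubation; data scaled to 57 uM ketoconazole as 100% inhibition.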

[26] = biological target: Cytochrome P450 3A4 (Homo sapiens) (UniProt P08684); experiment: qHTS Assay for Activators of Cytochrome P450 3A4 (AID 885); note: nearly all actives have a fitted effect of over 65% in size
Summary of the method: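 Activators are scored by enhanced luminescence from CYP3A4 conversion of luciferin-PPXE (25uM, equal to KM) to luciferin, after 60 min at RT with an NADPH-regenerating system.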

[27] = biological target: DNA dC->dU-editing enzyme APOBEC-3G (Homo sapiens) (UniProt Q9HC16); experiment: qHTS for inhibitors of Vif-A3G interactions: Validation (AID 588379); note: 0% is about no effect
Summary of the method: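 Yellow fluorescence (Ex 488, Em 500-530) of Vif-coexpressing HeLa A3G-eYFP cells, scanned by Acumen cytometer, reports blocked A3G degradation. Cells plated at 700/well overnight at 37 deg C before compound addition, then a further overnight compound incubation at 37 deg C.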

[28] = biological target: Androgen receptor (Homo sapiens) (UniProt P10275); experiment: qHTS assay for small molecule agonists of androgen receptor signaling (AID 588515; active = well fitted curve in the direction sought with a large enough effect in the signal ratio, with a control signal flat; the % refers to the signal ratio; note: % is set by controls: 0 for no effect and ±100 for the full control effect); conditions: AR-UAS-bla HEK293, beta-lactamase ratio, agonist 16 h; stronger effect = higher value
Summary of the method: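 Stimulation of an AR-responsive β-lactamase reporter in GripTite HEK293 cells was measured after 16 h compound exposure at 37 °C, via CCF4 fluorescence after 2 h RT. EC50 from Hill fits, normalized to R1881 at 30 nM.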

[29] = qHTS assay for small molecule agonists of retinoid X receptor alpha signaling (AID 588544; calls by dose curve;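 for activation: 0% = DMSO basal wells and 100% = reference agonist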); conditions: HEK293T RXRa-UAS-bla, beta-lactamase reporter, 18 h; 530 nm emission
[30] = biological target: Retinoic acid receptor RXR-alpha (Homo sapiens) (UniProt P19793); experiment: as above
[31] = qHTS assay for small molecule agonists of the antioxidant response element (ARE) signaling pathway (AID 651741; active = well fitted activation curve with a large enough effect in the signal ratio; the % refers to the signal ratio; note: % of control where 0% means no effect)
Summary of the method: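 Reporter: beta-lactamase under ARE, stably in HepG2. Exposure: 16 h, 37 C, compounds delivered in DMSO by pin tool after 5 h cell preincubation. Readout: FRET substrate fluorescence after 2 h at RT.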

[32] = qHTS assay for small molecule activators of the p53 signaling pathway (AID 651743; active = well fitted activation curve with a large enough effect in the signal ratio, not every such curve was filed as active; the % refers to the signal ratio; note: series mostly up to about 92 µM; % of control where 0% means no effect); conditions: HCT-116 p53RE-bla, beta-lactamase FRET ratio, 16 h; activation: stronger effect = higher value
Summary of the method: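 Agonist-mode quantitative HTS in HCT-116 cells carrying a p53-response-element beta-lactamase reporter; 16 h compound treatment at 37 C, then FRET substrate loading for 2 h at room temperature and fluorescence read.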

Chain of Retinoic acid receptor RXR-alpha (Homo sapiens) (P19793 whole entry, looked up): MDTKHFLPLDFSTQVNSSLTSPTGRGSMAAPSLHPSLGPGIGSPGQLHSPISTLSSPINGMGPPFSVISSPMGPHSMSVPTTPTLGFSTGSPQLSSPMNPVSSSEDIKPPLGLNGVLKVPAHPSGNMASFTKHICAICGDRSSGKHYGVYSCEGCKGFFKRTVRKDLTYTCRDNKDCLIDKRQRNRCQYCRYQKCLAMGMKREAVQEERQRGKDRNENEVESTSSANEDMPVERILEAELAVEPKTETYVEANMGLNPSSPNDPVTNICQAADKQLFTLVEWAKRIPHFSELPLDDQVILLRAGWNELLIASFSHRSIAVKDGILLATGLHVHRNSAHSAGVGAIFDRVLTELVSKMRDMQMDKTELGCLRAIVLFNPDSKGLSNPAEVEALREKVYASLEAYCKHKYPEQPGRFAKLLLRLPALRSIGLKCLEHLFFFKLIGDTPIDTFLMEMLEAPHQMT
Chain of Androgen receptor (Homo sapiens) (P10275 whole entry, looked up): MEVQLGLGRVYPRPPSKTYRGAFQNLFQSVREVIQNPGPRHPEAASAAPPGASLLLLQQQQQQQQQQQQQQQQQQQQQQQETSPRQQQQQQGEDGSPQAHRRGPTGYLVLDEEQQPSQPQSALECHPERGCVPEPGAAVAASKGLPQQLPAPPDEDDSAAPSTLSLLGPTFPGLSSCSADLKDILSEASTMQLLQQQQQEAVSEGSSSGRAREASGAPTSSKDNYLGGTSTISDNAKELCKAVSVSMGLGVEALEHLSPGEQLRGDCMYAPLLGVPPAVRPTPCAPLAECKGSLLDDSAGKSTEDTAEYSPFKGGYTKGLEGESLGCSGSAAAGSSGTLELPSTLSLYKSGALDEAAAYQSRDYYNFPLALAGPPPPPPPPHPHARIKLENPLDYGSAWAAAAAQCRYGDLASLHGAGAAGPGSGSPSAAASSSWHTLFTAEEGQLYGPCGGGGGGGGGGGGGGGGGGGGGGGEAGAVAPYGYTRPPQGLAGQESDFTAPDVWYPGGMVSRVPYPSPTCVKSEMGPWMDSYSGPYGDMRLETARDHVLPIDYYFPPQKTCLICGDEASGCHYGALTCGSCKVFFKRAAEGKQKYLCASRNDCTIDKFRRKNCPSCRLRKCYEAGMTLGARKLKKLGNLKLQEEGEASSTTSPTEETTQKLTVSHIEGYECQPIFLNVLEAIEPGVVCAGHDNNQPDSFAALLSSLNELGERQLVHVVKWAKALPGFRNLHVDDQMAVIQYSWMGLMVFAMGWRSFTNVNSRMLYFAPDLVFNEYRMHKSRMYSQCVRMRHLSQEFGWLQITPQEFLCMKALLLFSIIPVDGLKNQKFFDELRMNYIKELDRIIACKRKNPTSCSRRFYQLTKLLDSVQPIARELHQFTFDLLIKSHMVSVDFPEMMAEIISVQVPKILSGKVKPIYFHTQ
Chain of Estrogen receptor (Homo sapiens) (P03372 whole entry, looked up): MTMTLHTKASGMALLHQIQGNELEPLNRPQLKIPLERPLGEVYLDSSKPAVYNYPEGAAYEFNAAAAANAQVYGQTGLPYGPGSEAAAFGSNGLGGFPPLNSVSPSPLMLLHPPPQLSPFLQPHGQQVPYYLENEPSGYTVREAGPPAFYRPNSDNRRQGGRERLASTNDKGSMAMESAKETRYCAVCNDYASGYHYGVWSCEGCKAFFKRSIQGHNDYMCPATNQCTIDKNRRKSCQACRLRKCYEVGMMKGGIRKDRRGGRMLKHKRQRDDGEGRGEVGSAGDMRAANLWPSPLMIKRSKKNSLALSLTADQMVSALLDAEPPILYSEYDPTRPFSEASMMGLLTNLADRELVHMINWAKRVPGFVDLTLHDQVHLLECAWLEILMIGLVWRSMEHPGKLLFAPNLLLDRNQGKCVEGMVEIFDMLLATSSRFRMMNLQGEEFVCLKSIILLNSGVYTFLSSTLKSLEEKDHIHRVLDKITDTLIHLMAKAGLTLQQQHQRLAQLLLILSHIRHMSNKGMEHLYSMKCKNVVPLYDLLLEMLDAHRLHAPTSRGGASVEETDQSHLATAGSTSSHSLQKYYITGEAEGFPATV
Chain of Peroxisome proliferator-activated receptor gamma (Homo sapiens) (P37231 whole entry, looked up): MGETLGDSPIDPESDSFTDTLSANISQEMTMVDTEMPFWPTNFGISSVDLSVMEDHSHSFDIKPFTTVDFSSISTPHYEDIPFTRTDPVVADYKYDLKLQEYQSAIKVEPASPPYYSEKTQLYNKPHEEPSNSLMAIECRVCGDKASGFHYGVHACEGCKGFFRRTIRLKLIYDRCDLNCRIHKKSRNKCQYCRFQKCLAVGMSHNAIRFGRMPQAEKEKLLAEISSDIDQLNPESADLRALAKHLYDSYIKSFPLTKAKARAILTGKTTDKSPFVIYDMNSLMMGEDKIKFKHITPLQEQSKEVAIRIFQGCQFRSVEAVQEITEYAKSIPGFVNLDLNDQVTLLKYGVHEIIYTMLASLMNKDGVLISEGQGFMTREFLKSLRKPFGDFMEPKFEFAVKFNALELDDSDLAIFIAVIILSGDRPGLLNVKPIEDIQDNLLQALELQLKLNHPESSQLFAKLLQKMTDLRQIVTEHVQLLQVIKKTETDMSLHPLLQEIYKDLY
Chain of Thyroid hormone receptor beta (Homo sapiens) (P10828 whole entry, looked up): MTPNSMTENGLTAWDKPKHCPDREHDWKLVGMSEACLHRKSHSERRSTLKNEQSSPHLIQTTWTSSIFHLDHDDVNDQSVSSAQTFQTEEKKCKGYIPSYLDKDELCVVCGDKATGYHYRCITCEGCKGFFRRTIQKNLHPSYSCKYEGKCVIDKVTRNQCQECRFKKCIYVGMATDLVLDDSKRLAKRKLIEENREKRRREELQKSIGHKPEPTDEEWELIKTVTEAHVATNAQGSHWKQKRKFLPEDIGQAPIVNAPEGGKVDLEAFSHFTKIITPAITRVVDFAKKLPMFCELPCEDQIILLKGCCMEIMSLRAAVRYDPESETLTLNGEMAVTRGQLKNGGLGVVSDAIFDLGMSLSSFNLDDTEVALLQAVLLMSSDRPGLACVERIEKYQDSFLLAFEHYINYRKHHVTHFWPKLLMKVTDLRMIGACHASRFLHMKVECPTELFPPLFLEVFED
Chain of Peroxisome proliferator-activated receptor delta (Homo sapiens) (Q03181 whole entry, looked up): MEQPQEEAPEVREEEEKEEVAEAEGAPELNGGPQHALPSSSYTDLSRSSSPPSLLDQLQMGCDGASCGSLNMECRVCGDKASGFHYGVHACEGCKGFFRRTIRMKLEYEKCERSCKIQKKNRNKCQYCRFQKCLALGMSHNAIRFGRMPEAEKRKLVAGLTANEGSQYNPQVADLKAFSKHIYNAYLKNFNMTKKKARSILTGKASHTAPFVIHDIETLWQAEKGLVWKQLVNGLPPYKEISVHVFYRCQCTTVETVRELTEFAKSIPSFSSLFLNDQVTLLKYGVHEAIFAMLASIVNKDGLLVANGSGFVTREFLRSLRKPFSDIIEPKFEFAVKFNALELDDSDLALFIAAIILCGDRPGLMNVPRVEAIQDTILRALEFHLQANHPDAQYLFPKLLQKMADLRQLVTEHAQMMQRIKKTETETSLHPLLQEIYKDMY
Chain of Peroxisome proliferator-activated receptor alpha (Homo sapiens) (Q07869 whole entry, looked up): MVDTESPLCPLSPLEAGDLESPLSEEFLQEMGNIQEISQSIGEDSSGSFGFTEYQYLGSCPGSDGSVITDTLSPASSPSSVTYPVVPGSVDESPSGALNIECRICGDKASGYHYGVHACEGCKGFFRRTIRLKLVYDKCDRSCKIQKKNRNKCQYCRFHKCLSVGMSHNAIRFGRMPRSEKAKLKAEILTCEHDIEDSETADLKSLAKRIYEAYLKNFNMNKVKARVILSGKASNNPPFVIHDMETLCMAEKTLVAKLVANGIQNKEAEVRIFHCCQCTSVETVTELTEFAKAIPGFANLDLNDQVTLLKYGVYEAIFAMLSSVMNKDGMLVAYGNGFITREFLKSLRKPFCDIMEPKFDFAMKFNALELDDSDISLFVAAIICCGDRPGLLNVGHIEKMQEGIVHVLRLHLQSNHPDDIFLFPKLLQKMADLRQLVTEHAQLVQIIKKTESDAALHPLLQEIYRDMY
Chain of Bile acid receptor (Homo sapiens) (Q96RI1 whole entry, looked up): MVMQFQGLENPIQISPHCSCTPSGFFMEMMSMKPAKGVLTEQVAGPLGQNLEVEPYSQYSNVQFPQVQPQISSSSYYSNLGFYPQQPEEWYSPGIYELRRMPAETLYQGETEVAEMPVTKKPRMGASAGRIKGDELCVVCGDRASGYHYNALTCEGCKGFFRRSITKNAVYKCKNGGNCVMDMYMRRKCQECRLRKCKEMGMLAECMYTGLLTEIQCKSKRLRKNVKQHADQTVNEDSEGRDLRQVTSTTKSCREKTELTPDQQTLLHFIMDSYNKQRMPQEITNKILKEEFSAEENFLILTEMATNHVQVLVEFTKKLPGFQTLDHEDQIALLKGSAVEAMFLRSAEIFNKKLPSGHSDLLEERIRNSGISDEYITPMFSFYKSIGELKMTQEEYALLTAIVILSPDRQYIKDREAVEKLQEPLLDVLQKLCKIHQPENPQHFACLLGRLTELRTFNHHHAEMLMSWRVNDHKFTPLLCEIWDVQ
Chain of Nuclear receptor subfamily 1 group I member 2 (Rattus norvegicus) (Q9R1A7 whole entry, looked up): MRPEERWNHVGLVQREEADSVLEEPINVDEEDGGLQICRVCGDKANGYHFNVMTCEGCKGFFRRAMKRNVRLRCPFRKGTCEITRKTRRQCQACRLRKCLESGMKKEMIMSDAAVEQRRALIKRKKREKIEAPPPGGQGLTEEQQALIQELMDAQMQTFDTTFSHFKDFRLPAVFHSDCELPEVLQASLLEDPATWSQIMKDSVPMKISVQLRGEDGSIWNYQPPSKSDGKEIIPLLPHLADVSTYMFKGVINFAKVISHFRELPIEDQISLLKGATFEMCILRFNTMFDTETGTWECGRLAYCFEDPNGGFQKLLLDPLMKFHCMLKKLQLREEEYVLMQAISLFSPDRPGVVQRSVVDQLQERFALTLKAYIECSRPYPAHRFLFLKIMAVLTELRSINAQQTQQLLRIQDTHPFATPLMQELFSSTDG

COCc1cnc(C2=NC(C)(C(C)C)C(=O)N2)c(C(=O)O)c1 (stereo not given)
inactive: Potency [1] | Potency [2] | Potency [3] | Potency [4] | activation [5] -0.497% | Potency [6] | outcome [7] | Potency [9] | Potency [10] | Potency [11] | outcome [12] | Potency [13] | max response [15] 6.51% | activity change % (negative = inhibition) [16] -1.58% | activation [17] 1.65% | max response [18] 0.0113% | Potency [19] | max response [20] 4.02% | max response [21] -3.54% | Potency [22] | max response [23] -0.0309% | outcome [24]
-13.7%: max response [8] | max response [14]

COC1=C[C@H]2[C@H]3Cc4ccc(OC)c(O)c4[C@@]2(CCN3C)CC1=O
inactive: Potency [26] | outcome [27]

c1cc2c3c(cccc3c1)CC2
inactive: Potency [1] | Potency [2] | activation [28] 5.35% | Potency [3] | Potency [6] | outcome [7] | Potency [9] | Potency [10] | Potency [11] | Potency [30] | Potency [13] | max response [15] -3.28% | activity change % (negative = inhibition) [16] 3.51% | Potency [31] | activation [32] 5.25% | activation [17] 0.274% | max response [18] -0.57% | Potency [19] | max response [20] 18.9% | max response [21] -7.08% | Potency [22] | max response [23] 0.0529% | outcome [24]
-25.4%: max response [8]
-4.84%: max response [14]
-7.15%: max response [29]
